# Test results reported in PubChem BioAssay (Tox21).
# Records with an inconclusive call do not appear. A call without a number means that no potency is given here. A number with no mark means an inactive call. The source made the active and inactive calls. The call rests on the fitted dose curve.
# Test: p53 small molecule agonists, cell-based qHTS assay with human liver microsomes (AID 1963577);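 further: p53 response element beta-lactamase reporter cells with liver microsomes plus NADPH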
# Conditions: HCT-116 p53RE-bla with human liver microsomes, ratio, 16 h; series mostly up to 66 µM
# Method in brief: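 Steps: plate p53RE-bla cells, incubate 5 h at 37 C; add compound in DMSO; add microsomes (0.5 mg/mL final) and NADPH (0.5 mg/mL final); incubate 16 h at 37 C; add LiveBLAzer, 2 h RT; read fluorescence.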
Compound,Potency,activation
CCO[Si](CCCN=C=O)(OCC)OCC,inactive,
CC1CC(O)CC(C)(C)C1 (centres undefined),inactive,
OCC(CO)N[C@H]1C[C@](O)(CO)[C@@H](O)[C@H](O)[C@H]1O,inactive,
COc1cc(Cl)ccc1Cl,inactive,
CCCCCCCCCCCCI,inactive,
O=C1OC(CN2CCOCC2)CN1/N=C/c1ccc([N+](=O)[O-])o1 (centres undefined),inactive,
NC(=O)NNC(N)=O,inactive,
CC/C=C\C#N,inactive,
O=C(O)CN(CCCN(CC(=O)O)CC(=O)O)CC(=O)O,,-11.5% [at 13.5 µM]
O=C(O)CC(=O)O,inactive,
CC(=O)Nc1ccc(N=Nc2cc(C)ccc2O)cc1,inactive,
CS(C)(=O)=O,inactive,
CN(C)CCCN(C)CCCN(C)C,inactive,
CC(=O)[C@H]1CC[C@H]2[C@@H]3CCC4=CC(=O)CC[C@]4(C)[C@H]3CC[C@]12C,inactive,
C1=Cc2ccccc2C1,inactive,
N=c1nc(N2CCCCC2)cc(N)n1O,inactive,
CCCc1ccccc1,inactive,
O=[N+]([O-])c1cncn1CCN1CCOCC1,inactive,
C1CSCCS1,inactive,
c1cnccn1,inactive,
COC(/C=C(\C)CCC=C(C)C)OC,inactive,
CCCC(=O)OCC(COC(=O)CCC)OC(=O)CCC,inactive,
O=C1NC(c2ccccc2)(c2ccccc2)C(=O)N1COP(=O)(O)O,inactive,
C=C(C)C(=O)OCCNC(C)(C)C,inactive,
